Our source for the growth inhibition values is PubChem BioAssay (NCI).

Compounds without any hit were thinned out: in the full panel of roughly 79,000, 15% have a hit. Values without a mark were called inactive. The source made the active and inactive calls. Cut-off read from the data, not from the text of the source: active = growth inhibition above about 70%; inactive = the rest.

Assay [1] in a line: NCI Yeast Anticancer Drug Screen. Data for the rad50 strain (AID 155).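 Note: 0% = growth of vehicle-only cultures of the same strain.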 The following applies: S. cerevisiae rad50 strain growth inhibition, active compounds read high. The gist of the method: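 Compounds were tested on a yeast strain with an engineered DNA damage repair alteration; the reported value is growth inhibition normalised to vehicle treatment.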
Assay [2] can be described thus: NCI Yeast Anticancer Drug Screen. Data for the mec2-1 strain (AID 157). To be noted: S. cerevisiae mec2-1 strain, active compounds read high. The gist of the method:
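Test agents were screened against the mec2-1 yeast strain, with defined DNA repair or cell cycle alteration. Growth was scored as inhibition against vehicle-only controls.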

Assay [3] can be described thus: NCI Yeast Anticancer Drug Screen. Data for the sgs1 mgt1 strain (AID 161).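 Note: 0% = growth of cultures given vehicle only.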 To be noted: S. cerevisiae sgs1 mgt1 strain, active compounds read high. The gist of the method:
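Read-out: growth inhibition vs vehicle controls. Cells: mutant yeast strain deficient in DNA damage repair.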

Assay [4] in a line: NCI Yeast Anticancer Drug Screen. Data for the cln2 rad14 strain (AID 165).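 Note: 0% = growth equal to vehicle treated cultures.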 The following applies: S. cerevisiae cln2 rad14 strain, active compounds read high. The method, boiled down: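 Growth of compound-exposed yeast (cln2 rad14 genotype) measured and expressed as inhibition relative to vehicle.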
Assay [5] can be described thus: NCI Yeast Anticancer Drug Screen. Data for the bub3 strain (AID 167). The following applies: S. cerevisiae bub3 mutant strain, active compounds read high. The method, boiled down: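 Growth of a checkpoint-deficient yeast mutant is measured after compound exposure. Values represent inhibition relative to vehicle.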
The nature of assay [6]: NCI Yeast Anticancer Drug Screen. Data for the mlh1 rad18 strain (AID 175). The following applies: S. cerevisiae mlh1 rad18 strain growth inhibition, active compounds read high. The method, boiled down:
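In this whole-cell yeast screen, a strain with altered DNA damage repair is challenged with compound, and its growth is measured against matched vehicle-treated controls.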

[7] abbreviates: at 5.0 µM (retest, dose inferred, filed as 0.5).
Setting [8] is: at 50.0 µM (retest, dose inferred, filed as 5.0).

Regarding `S=C(Nc1ccc(Br)c(Cl)c1)SCc1ccc2c(c1)OCO2`, the growth inhibition was 49% in assay [1] (setting [7]); 97% (active) in assay [1] (setting [8]); 88% (active) in assay [1] (at 50.0 µM); 49% in assay [2] (setting [7]); 98% (active) in assay [2] (setting [8]); 88.9% (active) in assay [2] (at 50.0 µM). For the same molecule, the growth inhibition in assay [3] (setting [7]) is 77% (active); in assay [3] (setting [8]) it was 98% (active); in assay [3] (at 50.0 µM), 88.7% (active); in assay [4] (setting [7]), 50%; in assay [4] (setting [8]), 98% (active); in assay [4] (at 50.0 µM), 86.1% (active). The growth inhibition in assay [5] (setting [7]) is 76% (active); in assay [5] (setting [8]), 98% (active); in assay [5] (at 50.0 µM) it was 88.2% (active); in assay [6] (setting [7]), 44%; in assay [6] (setting [8]), 97% (active); in assay [6] (at 50.0 µM), 87.4% (active).
Turning to `CCCCCC(=O)NNc1ccccc1`, the growth inhibition in assay [1] (setting [7]) is 18%; in assay [1] (setting [8]), 89% (active); in assay [1] (at 50.0 µM), 85.3% (active); in assay [2] (setting [7]), 1%; in assay [2] (setting [8]) it was 76% (active); in assay [2] (at 50.0 µM), 42.6%. In addition, the growth inhibition in assay [3] (setting [7]) is 5%; in assay [3] (setting [8]) it was 48%; in assay [3] (at 50.0 µM), 80% (active); in assay [4] (setting [7]), 0%; in assay [4] (setting [8]), 51%; in assay [4] (at 50.0 µM) it was 78% (active). For the same molecule, the growth inhibition in assay [5] (setting [7]) was 9%; in assay [5] (setting [8]), 95% (active); in assay [5] (at 50.0 µM), 83.1% (active); in assay [6] (setting [7]), 22%; in assay [6] (setting [8]) it was 93% (active); in assay [6] (at 50.0 µM), 90.8% (active).
As for `Cc1ccc(C(=O)N2CCN(C(=O)c3ccc(C)cc3)c3ccccc32)cc1`, the growth inhibition in assay [1] (setting [7]) was -14%; in assay [1] (setting [8]), 6%; in assay [1] (at 50.0 µM), 42.5%; in assay [2] (setting [7]) it was -13%; in assay [2] (setting [8]), -19%; in assay [2] (at 50.0 µM) it was 33.7%. The growth inhibition was -10% in assay [3] (setting [7]); 30% in assay [3] (setting [8]); 40.8% in assay [3] (at 50.0 µM); -7% in assay [4] (setting [7]); 14% in assay [4] (setting [8]); 36.6% in assay [4] (at 50.0 µM). The growth inhibition is -3% in assay [5] (setting [7]); 43% in assay [5] (setting [8]); 75.8% (active) in assay [5] (at 50.0 µM); -26% in assay [6] (setting [7]); 14% in assay [6] (setting [8]); 18.9% in assay [6] (at 50.0 µM).
As to `CCCC(=O)Oc1ccc(-c2ccccc2)cc1Br`, the growth inhibition in assay [1] (setting [7]) is 2%; in assay [1] (setting [8]), 83% (active); in assay [1] (at 50.0 µM), 96.5% (active); in assay [2] (setting [7]) it was 2%; in assay [2] (setting [8]), 86% (active); in assay [2] (at 50.0 µM) it was 91.5% (active). In addition, the growth inhibition in assay [3] (setting [7]) was 4%; in assay [3] (setting [8]), 81% (active); in assay [3] (at 50.0 µM), 94.5% (active); in assay [4] (setting [7]), 6%; in assay [4] (setting [8]), 84% (active); in assay [4] (at 50.0 µM), 86.7% (active). Further, the growth inhibition in assay [5] (setting [7]) is 18%; in assay [5] (setting [8]) it was 77% (active); in assay [5] (at 50.0 µM), 91.1% (active); in assay [6] (setting [7]), -1%; in assay [6] (setting [8]), 73% (active); in assay [6] (at 50.0 µM), 95.9% (active).
`c1ccc2cc3c(ccc4cccc[n+]43)cc2c1`: the growth inhibition in assay [1] (setting [7]) is 17%; in assay [1] (setting [8]), 28%; in assay [1] (at 50.0 µM) it was 34.3%; in assay [2] (setting [7]), 20%; in assay [2] (setting [8]), 52%; in assay [2] (at 50.0 µM) it was 18%. The growth inhibition is 23% in assay [3] (setting [7]); 53% in assay [3] (setting [8]); 35.6% in assay [3] (at 50.0 µM); 30% in assay [4] (setting [7]); 29% in assay [4] (setting [8]); 71.5% (active) in assay [4] (at 50.0 µM). The growth inhibition in assay [5] (setting [7]) is -4%; in assay [5] (setting [8]), 8%; in assay [5] (at 50.0 µM) it was 27.7%; in assay [6] (setting [7]), 10%; in assay [6] (setting [8]), 45%; in assay [6] (at 50.0 µM), 29.9%.
Consider `CCCCCCCC/C=C\CCCCCCCC(=O)OCCCCC`, for which the growth inhibition in assay [1] (setting [7]) was -7%; in assay [1] (setting [8]), 2%; in assay [1] (at 50.0 µM), 15.6%; in assay [2] (setting [7]), -5%; in assay [2] (setting [8]), 0%; in assay [2] (at 50.0 µM), 13.8%. The growth inhibition was -2% in assay [3] (setting [7]); 18% in assay [3] (setting [8]); 17.2% in assay [3] (at 50.0 µM); -8% in assay [4] (setting [7]); -10% in assay [4] (setting [8]); 60.8% in assay [4] (at 50.0 µM). Also, the growth inhibition in assay [5] (setting [7]) was -6%; in assay [5] (setting [8]), -8%; in assay [5] (at 50.0 µM) it was 40.5%; in assay [6] (setting [7]), 15%; in assay [6] (setting [8]), 11%; in assay [6] (at 50.0 µM), 33.6%.
With `O=C(c1ccccc1)C(C(=O)c1ccccc1)c1ccc2ccccc2n1`, the growth inhibition in assay [1] (setting [7]) was 0%; in assay [1] (setting [8]), 1%; in assay [1] (at 50.0 µM) it was 19.2%; in assay [2] (setting [7]), 1%; in assay [2] (setting [8]), -4%; in assay [2] (at 50.0 µM), 2.75%. The growth inhibition in assay [3] (setting [7]) is -2%; in assay [3] (setting [8]), -1%; in assay [3] (at 50.0 µM), 63.5%; in assay [4] (setting [7]), -2%; in assay [4] (setting [8]) it was 1%; in assay [4] (at 50.0 µM) it was 9.75%. Moreover, the growth inhibition in assay [5] (setting [7]) is 1%; in assay [5] (setting [8]), -4%; in assay [5] (at 50.0 µM), 19.1%; in assay [6] (setting [7]), -2%; in assay [6] (setting [8]) it was -3%; in assay [6] (at 50.0 µM) it was 22.9%.
As to `[O-][n+]1ccc(Br)c(/C=C/c2ccccc2)c1`, the growth inhibition is 0% in assay [1] (setting [7]); 20% in assay [1] (setting [8]); 24.1% in assay [1] (at 50.0 µM); -5% in assay [2] (setting [7]); 32% in assay [2] (setting [8]); 18.1% in assay [2] (at 50.0 µM). The growth inhibition is -2% in assay [3] (setting [7]); 23% in assay [3] (setting [8]); 20% in assay [3] (at 50.0 µM); 0% in assay [4] (setting [7]); 9% in assay [4] (setting [8]); 2.3% in assay [4] (at 50.0 µM). In addition, the growth inhibition in assay [5] (setting [7]) is -5%; in assay [5] (setting [8]) it was 9%; in assay [5] (at 50.0 µM) it was 24.6%; in assay [6] (setting [7]), 2%; in assay [6] (setting [8]), 79% (active); in assay [6] (at 50.0 µM), 56.1%.
Consider `C=CCSc1nc2ccc(N3C(=O)C=CC3=O)cc2s1`, for which the growth inhibition in assay [1] (setting [7]) is 59%; in assay [1] (setting [8]) it was 99% (active); in assay [1] (at 50.0 µM), 94.7% (active); in assay [2] (setting [7]), 50%; in assay [2] (setting [8]), 99% (active); in assay [2] (at 50.0 µM), 98% (active). The growth inhibition in assay [3] (setting [7]) is 51%; in assay [3] (setting [8]), 100% (active); in assay [3] (at 50.0 µM), 97.5% (active); in assay [4] (setting [7]) it was 24%; in assay [4] (setting [8]) it was 98% (active); in assay [4] (at 50.0 µM), 96.5% (active). Further, the growth inhibition in assay [5] (setting [7]) was 27%; in assay [5] (setting [8]), 99% (active); in assay [5] (at 50.0 µM) it was 99% (active); in assay [6] (setting [7]), 85% (active); in assay [6] (setting [8]), 97% (active); in assay [6] (at 50.0 µM), 97.8% (active).
